# Source: ChEMBL document CHEMBL4513216, “Probing the Open Global Health Chemical Diversity Library for Multistage-Active Starting Points for Next-Generation Antimalarials” (ACS Infect Dis, 2020)
# Hit rate of the full screen: of about 68,000 compounds, about 2,700 (4%) showed an effect of 50% or more. This excerpt belongs to a sample that is enriched for strong results.
# Tested on: Plasmodium berghei
# Test: Screen against P. berghei liver stage (PbLuc), transformed with Luciferase, at 2uM
# Format: functional, HepG2
# Settings: tested at 2 uM
row,Structure (SMILES),INHIBITION [%]
1,COc1ccc(CNC(=O)CCc2nnc3ccccn3c2=O)cc1,8.41
2,CN(CCc1ccccc1)Cc1c(C2CCNCC2)[nH]c2ncccc12,2.56
3,Cc1ccccc1CCCN1CCS(=O)(=O)CC1C (stereo unspecified),-31.95
4,CCn1nc(C)c(NC(=O)CN2CCN(C(C)=O)CC2)c1C,53.77
5,Cc1ccc(-n2cc(C(=O)N3CCCC(n4cccn4)C3)nn2)cc1 (stereo unspecified),18.59
6,CCC(CC)c1nnc(NC(=O)N2CCCC(NC(C)=O)C2)s1 (stereo unspecified),56.49
7,COc1ccc(OCCN(C)Cc2nc3c(cnn3C)c(=O)[nH]2)cc1,72.31
8,c1cnn(CC2CCCCN2Cc2noc(C3CC3)n2)c1 (stereo unspecified),-10.47
9,COc1cccc(-c2noc(C3CCN(Cc4ccncc4)C3)n2)c1 (stereo unspecified),-22.79
10,CC(=O)N1CC2(CCCC2)c2ccccc21,3.01
11,N#Cc1cccc(CN2CC[C@@H]3CN(c4ncccn4)CCO[C@@H]3C2)c1,14.94
12,Clc1cnc(NCc2ccccc2N2CCOCC2)nc1,-2.35
13,CN1CCN(C(=O)c2ccc(=O)n(C)c2)c2ccccc21,51.19
14,CC(C)(C)NS(=O)(=O)c1cc(NC(=O)C2CC2)ccc1F,62.51
15,C[C@@H]1C[C@H]2CN(C(=O)C3=CCCCC3)C[C@H]2O1,28.2
16,Cc1cc(C)n(C2=NC(NCCCO)c3c(sc4c3CCCC4)N2)n1 (stereo unspecified),30.54
17,CC(C)N1CC(NC(=O)c2ccc(Cl)s2)CC1=O (stereo unspecified),-28.5
18,O=C(c1ccc(S(=O)(=O)N2CCNCC2)cc1)N1CCCC(O)C1 (stereo unspecified),57.4
19,Cc1cc(OCC(=O)NS(=O)(=O)c2c(C)noc2C)ccc1Cl,-12.48
20,COc1cccc(F)c1-c1nc2c([nH]1)c(C1CC1)nn2C,21.14
21,COc1ccc2c(c1)OCC(CNC1CCc3ncnn3C1)=C2 (stereo unspecified),-34.12
22,Nc1nc2nc(C3CCCN(C(=O)c4cnccn4)C3)ccc2s1 (stereo unspecified),46.98

row,Structure (SMILES),INHIBITION [%]
1,CCC1c2ccsc2CCN1C(=O)NCc1ccccn1 (stereo unspecified),-77.99
2,CCN(CC)C(=O)CNC(=O)N1CCC(c2ccc(OC)cc2)C1 (stereo unspecified),26.44
3,CCN1CCCC(C)(C(=O)NCc2nncn2CCc2ccccc2)C1 (stereo unspecified),-4.93
4,Cc1nc(O)cc(C2CCCN(C(=O)CN(C)c3ccccc3)C2)n1 (stereo unspecified),-14.36
5,Cc1ncc(CNC(=O)CCc2c(C)noc2C)c(C2CCCN2C)n1 (stereo unspecified),58.18
6,NC(=O)N1CCCC1COC(=O)c1ccc(F)cc1Br (stereo unspecified),6.47
7,COCC(=O)N1CCCC1c1cc(Nc2nnc(C)s2)nc(C)n1 (stereo unspecified),10.43
8,Cc1noc(C)c1CCC(=O)Nc1ccn(C)n1,-7.68
9,Cc1cc(CNc2ccc3nc(C)sc3c2)no1,-32.33
10,Cc1nc(-c2cnn(C)c2)sc1C(=O)NCc1cccc(CN(C)C)c1,-6.4
11,CNS(=O)(=O)c1ccsc1C(=O)OC,-12.44
12,O=C(C1CC=CC1)N1C[C@@H]2CN(Cc3ccsc3)CCO[C@@H]2C1,-10.92
13,CCc1ccc(OCCn2cccn2)cc1,-3.72
14,O=C(CC1CCCCC1)N1C[C@@H]2CC[C@H]1CN(Cc1cccnc1)C2,9.56
15,CCc1c(C(=O)O)nnn1-c1cc(C)cc(C)c1,-50.41
16,CC(C)(CO)NCc1nn(Cc2ccccc2)nc1-c1ccccc1,-34.52
17,CCn1ccnc1CN(C)c1nc(-c2ccc(Cl)cc2)nc2c1CNC2,5.28
18,CNc1cc(C)nc(C2COCCN2CCc2ccccc2)n1 (stereo unspecified),-3.96
19,Fc1ccc(N2CCOC3(COCCN(c4ncccn4)C3)C2)cc1 (stereo unspecified),26.31
20,N#Cc1cccnc1N1CCN(C(=O)CCC(=O)c2cccs2)CC1,53.81
21,C[C@]1(O)CCN(Cc2ncccc2F)C[C@@H]1Oc1ccccc1,51.99
22,O=C(Cc1cccs1)N1CC(c2nc(-c3cnccn3)no2)C1,50.2

row,Structure (SMILES),INHIBITION [%]
1,Cc1oncc1C(=O)N1CC[C@H]2C[C@H](c3ccncn3)O[C@@H]2C1,52.34
2,Cc1ccc(CC(=O)N2Cc3nccn3CC(Cn3cccn3)C2)cc1 (stereo unspecified),-8.05
3,CC(C)n1cc(-n2cc3nc(N4CCOCC4)[nH]cc-3c2=O)cn1,53.22
4,CNC(=O)c1ccnc(CC2COc3c(cccc3OC)C2)c1 (stereo unspecified),-12.13
5,Cc1noc(C)c1CN1CC[C@H]2OCC[C@@H](C(=O)N3CCCO3)[C@H]2C1,59.08
6,CC(C)c1nc2cc(NC(=O)c3n[nH]c4c3CCC4)ccc2n1C,-12.41
7,Cc1noc(C)c1CCC(=O)NC(C)c1nnc2n1CCC2 (stereo unspecified),20.31
8,COCCn1/c(=N\C(=O)CN(C)S(C)(=O)=O)sc2cc(OC)ccc21,11.87
9,O=C(CCNc1ncccn1)NCc1ccc(Br)s1,64.22
10,Cc1occc1C(=O)N1CC[C@@H](N2CCOCC2)[C@@H]1Cc1ccccc1,-23.67
11,O=C(NCCCn1ccnn1)C1CCCN(C2CCCC2)C1 (stereo unspecified),27.11
12,Cc1cc(C(=O)N2CCc3nc(C4CCCN4)ncc3C2)cs1 (stereo unspecified),40.31
13,COc1ccc(NC(=O)CCC2CCCN(S(=O)(=O)C3CC3)C2)cc1Cl (stereo unspecified),13.99
14,COc1ccc2c(c1)C1(CCN(Cc3ccncc3)CC1)N(C)CC2,32.14
15,COCC(=O)N1CCN(C(C)=O)C[C@@H]1C(=O)OC,23.53
16,F[C@@H]1CN(CC2CC2)C[C@@H]1OCc1nc2cnccc2[nH]1,25.94
17,CCc1cnc(CN(C(C)=O)C2CCN(CCN3CCCCC3)C2)o1 (stereo unspecified),56.02
18,CN(C)c1ccc(NC(=O)NCc2ccc(Cl)s2)cn1,17.62
19,Cc1ccc(C)c(NC(=O)c2coc(C)n2)c1,48.68
20,Cn1cc(C(=O)Nc2ccc3c(c2)CN(C(=O)C2CC2)CC3)nn1,0
21,O=C(N1CCOCC1)N1CCc2[nH]nc(COc3cccc(Cl)c3)c2C1,5.04
22,CC(Cn1cncn1)NCc1nncn1C1CCCCC1 (stereo unspecified),-28.93
